# Values quoted from earlier work in PubChem BioAssay AID977611.
# Screen size: about 3,900 compounds; about 3,900 (100%) were called active. Cut-off not given; nearly all actives show Kd up to about 4200 µM. So high a share suggests a set chosen from earlier hits. Some of the results follow. Peptide text beside a SMILES is read from it.
# Assay: PubChem AID 977611
# Conditions: PDB protein-ligand complexes, literature Kd
compound,measurement,setting,value
CNc1ncnc2c1ncn2[C@@H]1O[C@H](CO)[C@@H](O)[C@H]1O,Kd,"protein: YTH domain-containing family protein 2 YTH-YTHDF2, PDB entry 4rdn",1.2 µM (active)
O[C@@H]1[C@H](O)[C@@H](CO[P+](O)(O)O)O[C@H]1n1cnc2c(NCc3ccco3)ncnc21,Kd,"protein: 2'-deoxynucleoside 5'-phosphate N-hydrolase 1, DNPH1 (RCL), PDB entry 4kxn",0.8 µM (active)
O[C@@H]1[C@H](O)[C@@H](CO[P+](O)(O)O)O[C@H]1n1cnc2c(NC3CCCC3)ncnc21,Kd,"protein: 2'-deoxynucleoside 5'-phosphate N-hydrolase 1, DNPH1 (RCL), PDB entry 4kxl",0.6 µM (active)
CN(C)[C@@H](Cc1cnc[nH]1)C(=O)O,Kd,"protein: Histidine-specific methyltransferase EgtD, PDB entry 4pin",4 µM (active)
same,Kd,"protein: Histidine-specific methyltransferase EgtD, PDB entry 4pio",2 µM (active)
C=C1C/C=C/[C@H](OC)[C@H](OC(N)=O)C(=C)C[C@@H](C)[C@@H](O)[C@@H](OC)C[C@H](C)CC2=C(OC)C(=O)C(C)=C(NC1=O)C2=O,Kd,"protein: ATP-DEPENDENT MOLECULAR CHAPERONE HSP82, PDB entry 4as9",16.3 µM (active)
OCc1cn([C@H]2O[C@H](CO)[C@@H](O)[C@H](O)[C@@H]2O)nn1,Kd,"protein: Concanavalin-A ConA, PDB entry 4pf5",3.3 µM (active)
CCC(=O)O[C@H](CCOCc1ccccc1)[C@@H](C)[C@H](O)[C@@H](C)CCC(=O)[C@H](C)[C@H](OC(C)=O)[C@H](C)/C=C/N(C)C=O,Kd,"protein: Actin, alpha skeletal muscle, PDB entry 4k42",0.285 µM (active)
NC1N=C2NN=C(CC(=O)O)C(=O)C2C(=O)N1 (stereo unspecified),Kd,"protein: Dihydropteroate Synthase, PDB entry 4dai",0.11 µM (active)
O=C1NC(=O)[C@H](Cc2ccccc2)N1,Kd,"protein: Mhp1, PDB entry 2JLO",54 µM (active)
O=C1N=C(Cc2cccc(Br)c2)C(=O)N1,Kd,"protein: nucleobase-cation-symport-1 family hydantoin transporter Mhp1, PDB entry 4d1c",2 µM (active)
CCCCCCCCC(=O)c1cc(O)c(O)c(O)c1,Kd,"protein: Nuclear receptor subfamily 4 group A member 1, PDB entry 4jgv",0.27 µM (active)
C[C@]12CC(=O)[C@H]3[C@@H](CCC4=CC(=O)CC[C@@]43C)[C@@H]1CC[C@@H]2C(=O)CO,Kd,"protein: Phospholipase A2 VRV-PL-VIIIa, PDB entry 4qf7",0.0025 µM (active)
H-QQHHLGGAKQAGDV-OH,Kd,"protein: FIBRONECTIN-BINDING PROTEIN A, PDB entry 4b60",3.7 µM (active)
H-GALGGAKQAGAV-OH,Kd,"protein: Clumping factor A (ClfA), PDB entry 2vr3",10.5 µM (active)
H-FNYESTGPFTAK-OH,Kd,"protein: EH domain-containing protein 1 C-terminal domain, PDB entry 2kfh",2400 µM (active)
H-FNYESTNPFTAK-OH,Kd,"protein: EH domain-containing protein 1 C-terminal domain, PDB entry 2kff",245 µM (active)
H-LESKPYNPFEEEEED-OH,Kd,"protein: C-terminal domain of EH domain-containing protein 1, PDB entry 2ksp",57 µM (active)
H-KSAVTTVVNP-OH,Kd,"protein: Integrin beta-1-binding protein 1, PDB entry 4dx9",5 µM (active)
H-FNYESTDPFTAK-OH,Kd,"protein: EH domain-containing protein 1 C-terminal domain, PDB entry 2kfg",1200 µM (active)
COC1=CC=C2CC3C4CC5OCOC5CC4CCN3C[C@H]2[C@@H]1OC (stereo partly specified),Kd,"protein: Putative regulatory protein, PDB entry 3vw2",17.9 µM (active)
Cc1cc2c([nH]1)NC(=O)N([C@@H]1O[C@H](CO)[C@@H](O)[C@H]1O)C2,Kd,"protein: NupC family protein CNT-7C8C, PDB entry 4pd8",0.94 µM (active)
CC[C@H](C)[C@H](NC(=O)[C@H](CC(=O)O)NC(=O)[C@@H](N)CC(=O)O)C(=O)N[C@@H](CO[P+](O)(O)O)C(=O)N[C@@H](CC(C)C)C(=O)N[C@@H](CC(C)C)C(=O)N[C@@H](CCCCN)C(=O)O,Kd,"protein: human GGA1(Golgi-localizing, ?-adaptin ear homology domain, ARF-interacting) VHS domains, PDB entry 1ujk",0.27 µM (active)
H-DDISLLK-OH,Kd,"protein: human GGA1(Golgi-localizing, ?-adaptin ear homology domain, ARF-interacting) VHS domains, PDB entry 1ujj",0.8 µM (active)
Cc1nc2ccccc2c(-c2ccc3c(c2)CCCO3)c1[C@H](OC(C)(C)C)C(=O)O,Kd,"protein: Integrase IN CCD (H171T mutant), PDB entry 4tsx",10.3 µM (active)
CN(C)Cc1c[nH]c2c(CCCO)cccc12,Kd,"protein: Phospholipase A2 VRV-PL-VIIIa, PDB entry 4qgd",0.037 µM (active)
C[C@H](N)C(=O)N[C@@H](CO[P+](O)(O)O)C(=O)N[C@@H](CCC(N)=O)C(=O)N[C@@H](CCC(=O)O)C(=O)N[C@@H](Cc1ccc(O)cc1)C(=O)O,Kd,"protein: Mediator of DNA damage checkpoint protein 1(MDC1/NFBD1), PDB entry 2azm",2.2 µM (active)
H-TNLYML-OH,Kd,"protein: E. coli UDP-N-acetylglucosamine acyltransferase (LpxA), PDB entry 4j09",17 µM (active)
H-TNEFYA-OH,Kd,"protein: the PDZ Tandem of Syntenin 1, PDB entry 1ybo",160 µM (active)
H-DAEFRA-OH,Kd,"protein: 3D6 FAB ANTIBODY, PDB entry 4onf",0.0012 µM (active)
H-TYKFFEQ-OH,Kd,"protein: adaptor protein complex 4 (AP-4) mu4 subunit C-terminal domain D190A mutant, PDB entry 4mdr",40.6 µM (active)
Oc1ccc(F)cc1O,Kd,"protein: Protocatechuate 3,4-dioxygenase alpha chain 3,4-PCD, PDB entry 4whq",75 µM (active)
same,Kd,"protein: Protocatechuate 3,4-dioxygenase alpha chain 3,4-PCD, PDB entry 4whr",75 µM (active)
same,Kd,"protein: Protocatechuate 3,4-dioxygenase alpha chain 3,4-PCD, PDB entry 4whs",75 µM (active)
H-MFAAFDYIA-OH,Kd,"protein: 3-phosphoinositide-dependent protein kinase 1 PDK1, PDB entry 4rrv",0.04 µM (active)
CSCC[C@H](NC(=O)[C@@H](N)CC(=O)O)C(=O)N[C@@H](Cc1ccc(O)cc1)C(=O)N[C@@H](C)C(=O)O (H-DMYA-OH),Kd,"protein: E3 ubiquitin-protein ligase RNF31 HOIP PUB Domain, PDB entry 4p0b",0.29 µM (active)
